Source: PubChem BioAssay
Vif-APOBEC3G blk: blocks the Vif interaction with human APOBEC3G; Q9HC16; hit rate 0.076% among 410,000; HeLa A3G-eYFP + Vif (tagged APOBEC3G with the HIV-1 protein that degrades it), YFP fluorescence, overnight; Potency, µM (highest dose often 46.1 µM), actives largely listed as inhibitors; further: nearly all actives have a fitted effect of over 60% in size
Target sequence (Q9HC16 whole entry, looked up): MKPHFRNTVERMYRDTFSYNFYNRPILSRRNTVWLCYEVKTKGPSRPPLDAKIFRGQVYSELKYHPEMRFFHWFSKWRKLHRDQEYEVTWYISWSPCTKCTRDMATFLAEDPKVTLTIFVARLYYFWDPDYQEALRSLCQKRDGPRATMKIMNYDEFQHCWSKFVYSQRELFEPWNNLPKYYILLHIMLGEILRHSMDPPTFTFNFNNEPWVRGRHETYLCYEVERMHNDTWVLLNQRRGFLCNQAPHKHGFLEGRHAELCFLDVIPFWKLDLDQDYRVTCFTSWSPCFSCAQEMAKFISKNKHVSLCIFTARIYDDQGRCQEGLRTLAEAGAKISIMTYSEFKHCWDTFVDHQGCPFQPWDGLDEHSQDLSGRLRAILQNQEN
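Read-out is eYFP fluorescence (Ex 488/Em 500-530) from Vif-expressing HeLa A3G-eYFP cells; more signal means A3G escaped Vif-mediated degradation. Cells plated overnight, compound pinned in, incubated overnight at 37 deg C.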
RGS12 GoLoco inh: RGS12 GoLoco-Gai1 interaction inhibition; hit rate 0.44% among 230,000; Gai1:RGS12 GoLoco peptide FP, rhodamine, 10 min; Potency, µM (doses to about 61.6 µM), most hits filed as inhibitors; P63096; active means well fitted inhibition curve with a large enough effect, not every such curve was filed as active; inactive means no such curve, though single readings can be large or run the other way; further: nearly all actives have a fitted effect of over 30% in size
PKM2 act: increases activity of human pyruvate kinase M2. Potency, µM (doses to about 57.5 µM), actives largely listed as activators. AID 1631. hit rate 0.34% among 260,000. purified PKM2, Kinase-Glo ATP luminescence, activation; response scale: 0% is enzyme alone, no compound; further: nearly all actives have a fitted effect of over 55% in size
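Purified hPK-M2 (>95% pure) converted ADP (0.1 mM final) to ATP with 0.5 mM PEP in 50 mM imidazole pH7.2, KCl, MgCl2, Tween 20, BSA; 1 h at room temperature. ATP detected by Kinase-Glo luminescence.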
Vif-APOBEC3F blk: Vif-A3F binding inhibition | HeLa A3F-eYFP + Vif (tagged APOBEC3F with the HIV-1 protein that degrades it), YFP fluorescence increase | Potency, µM (series often up to 46.1 µM) | hit rate 0.2% among 390,000 | AID 602313; further: nearly all actives have a fitted effect of over 65% in size
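HeLa cells stably expressing Vif plus C-terminally eYFP-tagged A3F were seeded, incubated overnight at 37 deg C, dosed with compound, incubated overnight again at 37 deg C. Yellow fluorescence (Ex 488/Em 500-530) reported blocked Vif-mediated A3F-eYFP degradation.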
GCN5L2 inh-1: inhibitors of human GCN5L2 histone acetyltransferase; GCN5L2 HAT assay, ThioGlo1 CoA-SH fluorescence; Potency, µM (series often up to 58.9 µM), actives largely listed as inhibitors; hit rate 0.21% among 390,000; AID 504327
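Free CoA generated was detected with ThioGlo1 (50uM) fluorescence at Ex340nm/Em540nm, read immediately and after 20 min at room temperature. Enzyme, 20 nM in HEPES pH 7.5 buffer, saw compounds 15 min before adding 75uM H3(1-25) peptide and 70uM acetyl-CoA.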
IL-2 act: activates IL-2 in a cell-based reporter assay | IL-2 activation reporter assay, cell-based qHTS; stimulated with anti-CD3/CD4/CD28 beads; in transgenic mouse T cells | activation, % (series mostly up to about 46 µM) | hit rate 0.065% among 360,000 | AID 652025; in the data active means activation above about 50%; inconclusive means mostly about 30% to 49%
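Unstimulated transgenic mouse T cells, 750 per well, received compound and, after 60 minutes, anti-CD3/anti-CD4 bead plus anti-CD28 stimulation. EGFP and DsRed were quantified after 18 hours.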
GCN5L2 inh-2: human KAT2A HAT inhibition, hit confirmation | shares compounds with GCN5L2 inh-1 | GCN5L2 HAT, ThioGlo1 CoA fluorescence, 20 min | Potency, µM, usual class: inhibitors | hit rate 70% among 140 | AID 588347
Hits are given with their value; – = inactive; ? = inconclusive; · = no result given. The list is not random: actives were taken first. Their share in the collection is about 0.77%. Unless noted, the call rests on the fitted dose curve; in most records, active means well fitted curve in the direction sought with a large enough effect; inconclusive means small, poorly fitted or top-dose-only effect, or another doubt; inactive means no such curve, though single readings can be large; an effect the other way counts as inactive or inconclusive.

SMILES	Vif-APOBEC3G blk	RGS12 GoLoco inh	PKM2 act	Vif-APOBEC3F blk	GCN5L2 inh-1	IL-2 act	GCN5L2 inh-2
Cc1c(C#N)c(O)[nH]c(=O)c1N=Nc1ccc(Br)cc1C(=O)O	–	·	·	–	–	–	·
COc1ccc(CCn2c(O)cc3nn(-c4nc5ccccc5s4)c(=O)c-3c2C)cc1	–	–	–	–	25.1µM	–	?
Oc1nc(Nc2ccccc2)sc1/C=C1\C=Nc2ccccc21	–	–	–	–	–	–	·
CC(C)c1ccc(S(=O)(=O)/N=C2\C=C(NS(=O)(=O)c3ccccc3)C(=O)c3ccccc32)cc1	–	·	·	–	22.4µM	–	9.13
COc1ccc(Nc2nc3ccccc3nc2NS(=O)(=O)c2cccs2)cc1	–	–	–	–	–	–	·
O=C(CCCn1c(=S)[nH]c2cc3c(cc2c1=O)OCO3)N1CCN(c2ccccc2F)CC1	–	–	–	–	–	–	·
COC(=O)N/N=C/c1cc(Cl)cc(Cl)c1OCc1ccc(F)cc1	–	–	–	–	–	–	·
CN(C)/C=C1\C=C2C(=O)c3ccccc3N2C1=O	–	12.6µM	–	–	17.8µM	–	36.3
CC1=NOC(=O)/C1=C\c1ccc(-c2ccc(Cl)c(C(=O)O)c2)o1	–	–	?	–	31.6µM	–	12.9
O=C(O)c1cc(-c2ccc(-c3c(-c4ccc5c(c4)OCO5)noc3-c3ccsc3)cc2)nc2ccccc12	–	·	–	–	20µM	–	16.2
COCCCNC(=O)c1ccc2c(c1)N=C(C)c1c(C)ccc(C)c1S2	–	·	·	–	–	·	·
CC1=NOC(=O)/C1=C\c1ccc(-c2ccccc2Br)o1	–	–	–	–	12.6µM	–	11.5
C[n+]1ccccc1/C=C/c1ccc(C#N)cc1	–	·	–	–	?	–	28.9
CC1=NOC(=O)/C1=C\c1ccc(-c2cccc(Cl)c2)o1	?	–	–	–	?	–	?
CCc1cc2cc(C)ccc2nc1SCC(=O)N1CCN(C(=O)c2ccco2)CC1	–	–	–	–	–	–	·
CCn1c(SCc2nc3ccccc3c(=O)[nH]2)nc2ccccc21	–	–	–	–	–	–	·
